From PubChem BioAssay AID624115 (Johns Hopkins Ion Channel Center, 2012)
Screen size: about 4,000 compounds; about 350 (8.8%) were called active.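 How the source made its calls: active means calcium fluorescence ratio at least three times the spread of buffer wells, meaning a non-specific response in parental cells; inactive means the rest.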 The list is a sample of the results.

Experiment: calcium response in parental HEK293 cells, primary screen, counter-screen for MrgX1 agonist project, cell-based, Fluo-4 calcium flux, duplicate, agonist mode (AID 624115)
Details: parental HEK293, Fluo-4 calcium fluorescence (FDSS), at 10 µM; stronger effect = higher value

SMILES | fluorescence ratio F(max-min)/F0
O=C(O)CSC(NC(=O)c1cccnc1)(C(F)(F)F)C(F)(F)F | inactive
O=C(Cc1nc2ccccc2[nH]c1=O)c1ccc(Cl)cc1 | inactive
Cc1[nH][nH]c(=O)c1C(c1ccc(-c2ccc(Cl)cc2)o1)c1c(C)[nH][nH]c1=O | 48.2 (active)
COc1cc(C2/C(=C(\O)c3ccc4c(c3)CC(C)O4)C(=O)C(=O)N2Cc2ccco2)ccc1O (centres undefined) | inactive
N=C(N)SCc1cccc2ccccc12 | inactive
OCc1ccc(OCCCOc2cccc3cccnc23)cc1 | inactive
O=S(=O)(c1ccc2ccccc2c1)N1CCN(S(=O)(=O)N2CCOCC2)CC1 | inactive
O=C(c1cccs1)C1C(c2ccc(Br)cc2)NC(=S)NC1(O)C(F)(F)F (centres undefined) | inactive
CC(C)(C)n1c(=O)[nH]c2c(c1=O)CCC2 | inactive
Cc1cccc(Cn2cnc3c(N)c(C)c(C)cc32)c1 | inactive
O=C(Nc1ccc(Cl)cc1)Nc1ccc(Oc2cccnc2)nc1 | inactive
COc1ccc([N+](=O)[O-])cc1NC(=O)COC(=O)/C=C/c1ccco1 | inactive
COC(=O)c1c(NC(=O)CN(c2ccc(C)c(C)c2)S(C)(=O)=O)sc2c1CCCC2 | inactive
CC(Oc1ccc(F)cc1)C(=O)Nc1ccccc1C(=O)NC1CC1 (centres undefined) | inactive
Cc1nn(-c2ccccc2)c(C)c1NC(=O)COc1ccc(Cl)cc1Cl | inactive
COc1cc(CCC(=O)Nc2ccncc2Cl)cc(OC)c1OC | inactive
Cc1ccc(C(C(=O)NC2CCCCC2)N(C(=O)c2csnn2)C2CC2)o1 (centres undefined) | inactive
CN(c1cccc(NC(=O)Nc2ccc(Cl)cc2)c1)S(C)(=O)=O | inactive
COc1ccccc1Oc1nc(-c2cccnc2)nc2ccccc12 | inactive
Cc1occc1C(=O)Nc1nnc(-c2ccncc2)s1 | inactive
O=C(Nc1nc2c(F)cc(F)cc2s1)C1COc2ccccc2O1 (centres undefined) | inactive
COc1ccc(C(=O)NC(=S)NNC(=O)c2c(-c3ccccc3)noc2C)cc1 | 108 (active)
COc1cc(C(F)(F)F)nc2c(Br)c(C(C)(C)C)nn12 | inactive
O=C1Cc2ccccc2Sc2ccc(Cl)cc21 | inactive
COC(=O)c1sccc1NS(=O)(=O)c1ccc(F)cc1F | inactive
CC(=O)N(C1=C(Cl)C(=O)c2ccccc2C1=O)c1ccc(C(=O)O)cc1 | inactive

SMILES | fluorescence ratio F(max-min)/F0
Cc1nc(N2CCN(c3ccccn3)CC2)c2c(C)c(C(=O)Nc3ccc(F)c(Cl)c3)sc2n1 | inactive
COc1ccc(Cc2nc(-c3ccccn3)no2)cc1OC | inactive
CCCc1nc2c(c(=O)c3ccccc3n2C)c(=O)n1C1CCCCCC1 | inactive
O=C(Nc1ccccc1Cl)N1CCN(c2ccc3nncn3n2)CC1 | inactive
CCOC(=O)CNC(=O)CSc1nc2cccnc2n1CC | inactive
O=C(Nc1ccccc1)c1nnsc1S(=O)(=O)c1ccc(Cl)cc1 | inactive
Cc1nccn1CCC1CCCCN1C(=O)CCc1nnc(-c2ccsc2)o1 (centres undefined) | inactive
CCc1cc2c(SCC(=O)Nc3ncc(Cl)c(C)c3Cl)ncnc2s1 | inactive
Fc1cccc(Cl)c1COc1ccc(-c2nnco2)cc1 | inactive
Cc1nn(-c2ccccc2)c2c1C(c1ccc(F)cc1)C(C#N)=C(N)O2 (centres undefined) | inactive
CCN(C(=O)CSc1nnc2ccccn12)C1CCS(=O)(=O)C1 (centres undefined) | inactive
CCOC(=O)c1c(NC(=O)CSc2cn(CC)c3ccccc23)sc2c1CCC2 | inactive
O=C(Nc1nnc(-c2ccccc2)o1)c1cc(-c2cccs2)nc2ccccc12 | inactive
COc1ccc(OC)c(Nc2nc3ccccc3n3cnnc23)c1 | inactive
COc1ccc(-c2cc(C(F)(F)F)nc(S(C)(=O)=O)n2)cc1OC | inactive
Cc1nc(C)c(-c2csc(NCCc3ccccc3)n2)s1 | 51.5 (active)
CCS(=O)(=O)c1ccc2c(c1)N(S(=O)(=O)c1ccccc1)CC(C(=O)O)O2 (centres undefined) | inactive
CCOc1ccc(C2=CC(c3ccccc3)n3ncnc3N2)cc1 (centres undefined) | inactive
CCN(c1cccc(C)c1)S(=O)(=O)c1ccc(-c2coc(C)n2)cc1 | inactive
COc1ccc(Nc2nnc(C)c3ccccc23)cc1 | inactive
COc1cccc(CNC(=O)C2CCN(S(=O)(=O)c3cccc4cccnc34)CC2)c1 | inactive
CCOc1ccc(NC(=O)CCNC(=O)c2ccc(Br)cc2)cc1 | inactive
Cc1ccc(-n2cnc3ncnc(-c4ccccc4)c32)cc1 | inactive
CC(=O)N(C)c1ccc(NC(=O)C(F)(F)F)cc1 | inactive
O=C(CSc1ncccn1)NC(=O)NCc1ccccc1 | inactive
CCCCCCCCCCOC(=O)Cn1c(COc2cccc(OC)c2)[n+](C)c2ccccc21 | inactive

SMILES | fluorescence ratio F(max-min)/F0
COC(=O)c1ccc(C2C3=C(Nc4nnnn42)c2ccccc2OC3)cc1 (centres undefined) | inactive
O=c1c2cc(Br)ccc2nc(-c2cccc(Cl)c2)n1O | 90.3 (active)
CCOC(=O)c1cn(Cc2cccc(C)c2)nn1 | inactive
CCOC(=O)Cc1csc(SCc2cc(=O)oc3cc(O)ccc23)n1 | inactive
CCc1cc(=O)oc2cc(C)cc(OCC(=O)N3CCC[C@@H]3C(=O)O)c12 | inactive
Cc1cccc(NC(=O)COc2ccccc2C)n1 | inactive
CC(C)OCCCNc1ncnc2c1[nH]c1ccc(F)cc12 | inactive
CCCCC(=O)NNC(=S)NC(=O)C(c1ccccc1)c1ccccc1 | inactive
CC(C)CC(=O)NC(=S)NNC(=O)c1cccc([N+](=O)[O-])c1 | 53 (active)
CCOc1ccccc1C1CC(c2ccc(Cl)cc2)Nc2nc(N)nn21 (centres undefined) | inactive
CC(C)(C)Nc1c(-c2cccs2)nc2ccccn12 | inactive
CCOC(=O)C1=C(O)/C(=C/c2cc(C)n(-c3ccccc3)c2C)N=C1C | inactive
C=CCOc1cccc(C2C(C(=O)c3ccc(C)o3)=C(O)C(=O)N2c2nnc(C)s2)c1 (centres undefined) | inactive
O=C(Cn1c(-c2cncs2)nc2ccccc21)NC1CCCC1 | inactive
O=C(CN1CCN(c2ccc(Cl)cc2)CC1)N1CCCC1 | inactive
Cc1cccn2c(=O)c(/C=C3\SC(=S)N(CC(C)C)C3=O)c(NCCCOC(C)C)nc12 | inactive
O=c1cc(CSc2ccccn2)nc(N2CCN(c3ccccc3)CC2)[nH]1 | inactive
O=C1C(Cc2ccc(O)cc2)NC(=S)N1Cc1ccccc1 (centres undefined) | inactive
CCCCC(=O)Nc1ccc2c(c1)C(=O)NC2=O | inactive
CC(=O)N1c2ccc(S(=O)(=O)N3CCCC(C(=O)Nc4cccc(Cl)c4)C3)cc2CC1C (centres undefined) | inactive
Cc1c(C(=O)N2CCN(c3ccc(F)cc3)CC2)oc2c1C(=O)CCC2 | inactive
CC(=O)Nc1ccc(OC(=O)COc2ccc(Br)cc2)cc1 | inactive
O=C1CCCN1CCCNC(=S)Nc1ccc(F)c(Cl)c1 | inactive
CC1CCN(S(=O)(=O)c2nnc(NC(=O)COc3ccccc3F)s2)CC1 | inactive
CCOc1ccc2nc(/N=C/c3nc(-c4ccccc4)oc3O)sc2c1 | 114 (active)
CCOC(=O)c1[nH]c2ccc(C)cc2c1N=C(C)N(C)C | 46.4 (active)

SMILES | fluorescence ratio F(max-min)/F0
CN(CC(=O)Nc1ccccc1Cl)C(=O)COc1cccc2c1OC(C)(C)C2 | inactive
CCOc1cc(-c2conc2N)cc(OCC)c1OCC | inactive
Cc1ccnc(NC(=O)C(C)N2C(=O)c3ccccc3C2=O)c1 (centres undefined) | inactive
COc1ccc(OC)c(C(=O)c2ccc(Cl)cc2)c1 | inactive
Cc1cc2ncn(CCCCOc3ccccc3)c2cc1C | inactive
O=C(c1cccc(S(=O)(=O)Nc2ccccc2Cl)c1)N1CCN(C(=O)c2ccco2)CC1 | inactive
Cc1ccc(S(=O)(=O)N(C)c2nc3ccccc3n3c(C(C)C)nnc23)cc1 | inactive
CCOCc1nnc(NC(=O)CCC2CCCCC2)s1 | inactive
Cc1cccc(NC(=O)C(C)N2C(=O)C3C4CC(C(Br)C4Br)C3C2=O)c1 (centres undefined) | 94.8 (active)
O=C(CC(O)(C(F)(F)F)C(F)(F)F)Nc1ccc(Cl)c(Cl)c1 | 45.3 (active)
COCCNC(=O)Nc1ccc2nc(-c3ccco3)c(-c3ccco3)nc2c1 | 49.8 (active)
Cc1ccc(NC2(C#N)C(=O)Nc3ccccc32)cc1 (centres undefined) | inactive
C=CCNC(=O)c1cc(-c2ccccc2O)on1 | inactive
CCCc1cc(=S)n2c([nH]c3ccccc32)c1C#N | 71.7 (active)
O=C(c1ccc(OC2CCN(C(=O)c3cccnc3)CC2)cc1)N1CCCCCC1 | inactive
O=C(C1CCN(S(=O)(=O)c2cnc[nH]2)CC1)N1CCN(Cc2ccc3c(c2)OCO3)CC1 | inactive
O=C1CCCc2c1nc(-c1cccc(Cl)c1)n2O | inactive
CCOC(=O)N1CCN(C(=O)COCc2cc(-c3ccc4c(c3)OCO4)on2)CC1 | inactive
COc1ccc(S(=O)(=O)N2CCOCC2)c(C)c1C | inactive
CCC(C)Sc1nc(C)nc2c1c(=O)n(C)c(=O)n2C (centres undefined) | inactive
COC(=O)c1c(NC(=O)c2c(Cl)cnn2C)sc(C)c1C | inactive
CCSc1nsc(NC(=O)Nc2cccc(C(C)=O)c2)n1 | inactive
CC1CCCCN1S(=O)(=O)c1ccc(C(=O)Nc2nnc(-c3cccs3)o2)cc1 (centres undefined) | inactive
CCOC1CCCCC1NS(=O)(=O)c1ccc(Cl)cc1 (centres undefined) | inactive
COc1ccc(C(=O)NC2CCCc3c2cnn3-c2cccc(C)c2C)c(OC)n1 (centres undefined) | inactive
COc1ccc(-n2c(SCC(=O)NCc3ccco3)nnc2-c2c[nH]c3ccccc23)cc1 | inactive
